Source: PubChem
RGS16-Gao = RGS16-Galphao interaction regulator (human). O15492+P09471. bead-based flow cytometry RGS16-Galphao binding, fluorescence; actives lie on both sides. binding response (% of control), % at 10 µM. hit rate 0.38% among 220,000. AID 1441;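 note: Galphao activated by GDP with aluminum fluoride before binding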
GSH fluor = compound fluoresces at 488/530 nm on GSH beads. hit rate 0.25% among 190,000. AID 1776. GSH beads flow cytometry, compound fluorescence 488/530 nm; hits give high values. fluorescence (KMESF) at 10 µM; in the data active = fluorescence above about 89;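 note: glutathione beads carrying GST-tagged Bcl family fusion proteins plus one bare bead set; values are compound well signal with DMSO vehicle wells as background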
RGS7-Gao reg = modulates binding of RGS7 to human Galphao. P09471. Multiplexed bead flow cytometry; actives lie on both sides. AID 1439. hit rate 0.35% among 220,000. binding response (% of control), % at 10 µM; in the data active = binding response below about 49% or above about 150%; inconclusive = no clear call, values can overlap the other calls; inactive = in between;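 note: fluorescent Galphao held in activated GDP-AlF4 state binding bead-coupled RGS7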
Target sequence (P09471 whole entry, looked up): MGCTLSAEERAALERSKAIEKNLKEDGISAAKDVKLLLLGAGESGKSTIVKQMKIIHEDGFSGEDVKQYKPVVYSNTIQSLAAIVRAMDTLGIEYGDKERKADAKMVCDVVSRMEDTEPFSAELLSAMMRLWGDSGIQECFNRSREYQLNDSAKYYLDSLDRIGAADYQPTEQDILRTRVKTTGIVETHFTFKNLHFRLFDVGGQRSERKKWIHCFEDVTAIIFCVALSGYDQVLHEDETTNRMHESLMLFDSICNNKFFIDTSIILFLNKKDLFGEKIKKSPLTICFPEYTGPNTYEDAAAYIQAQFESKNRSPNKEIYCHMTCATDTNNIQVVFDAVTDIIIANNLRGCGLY
RGS8-Gao = human RGS8-Galphao interaction regulation; P09471; multiplexed bead flow cytometry, RGS8-Galphao binding; actives lie on both sides; response (percent of control binding), % at 10 µM; hit rate 0.34% among 220,000; in the data active = response below about 60% or above about 140%; inactive = in between;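 note: Galphao activated as the GDP aluminium fluoride complex binding bead-coupled RGS8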
RGS4-Gao reg = human RGS4-Galphao interaction regulation. P09471. Multiplexed bead flow cytometry, RGS4-Galphao binding; actives lie on both sides. binding response (% of control), % at 10 µM. hit rate 0.33% among 220,000. AID 1415; in the data active = binding response below about 49% or above about 150%; inactive = in between;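 note: fluorescent Galphao activated with aluminum fluoride binding bead-coupled RGS4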
Avidin fluor = compound fluoresces at 488/530 nm on avidin beads | fluorescence (KMESF) at 10 µM | hit rate 0.38% among 220,000 | compound fluorescence 488/530 nm, flow cytometry; hits give high values | AID 1775; in the data active = fluorescence above about 47
RGS4-Gao HTS = regulators of human RGS4-Galphao interaction. RGS4–Galpha-o binding response, % at 10 µM. hit rate 99% among 1,600. shares compounds with RGS16-Gao. AID 1504. multiplexed bead flow cytometry, RGS–Galpha-o binding;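 note: fluorescently labeled Galpha-o bound to GDP with aluminium fluoride binding biotinylated RGS beads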
Target sequence (P09471 whole entry, looked up): as above
Target sequence (P49798 whole entry, looked up): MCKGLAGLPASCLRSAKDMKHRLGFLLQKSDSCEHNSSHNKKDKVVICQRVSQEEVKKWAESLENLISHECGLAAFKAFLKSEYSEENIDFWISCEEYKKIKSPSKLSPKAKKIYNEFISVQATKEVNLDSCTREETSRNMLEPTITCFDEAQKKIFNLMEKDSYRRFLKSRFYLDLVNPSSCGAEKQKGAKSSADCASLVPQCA
Avidin counter = biotin-avidin bead binding disruption counter-screen | inhibition, % at 10 µM | 1,700 tested, under 10 active | streptavidin beads, fluorescein-biotin binding, flow cytometry | shares compounds with RGS16-Gao;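 active = inhibition above 50%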;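 note: median green fluorescence of gated singlet beads compared with DMSO control wells; 0% = DMSO wells and 100% = complete loss of bead fluorescence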
RGS8-Gao confirm = confirmation of regulators of human RGS8-Galphao interaction. hit rate 3% among 1,700. shares compounds with RGS16-Gao. bead-based flow cytometry RGS8-Galphao binding, fluorescence; actives lie on both sides. binding response (% of control), % at 10 µM. AID 1836; in the data active = binding response below about 72% or above about 130%; inactive = in between;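 note: Galphao activated as GDP AlF4 complex before binding bead RGS8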
RGS7-Gao single = RGS7-Galphao interaction regulation, single point confirmation. shares compounds with RGS16-Gao. bead-based flow cytometry RGS7-Galphao binding; actives lie on both sides. response (percent of control binding), % at 10 µM. hit rate 7.8% among 1,700. AID 1837; in the data active = response below about 75% or above about 130%; inactive = in between;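 note: fluorescent Galphao activated with GDP and aluminum fluoride binding bead-coupled RGS7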
RGS16-Gao single = confirmation of regulators of human RGS16-Galphao interaction. shares compounds with RGS16-Gao. response (% of control binding), % at 10 µM. bead-based flow cytometry, RGS16-Galphao binding; actives lie on both sides. hit rate 4% among 1,700; in the data active = response below about 74% or above about 130%; inactive = in between;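 note: Galphao activated as the GDP aluminium fluoride complex binding bead-coupled RGS16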
RGS4-Gao confirm = confirmation of regulators of human RGS4-Galphao interaction; RGS4-Galphao binding, multiplexed bead flow cytometry; actives lie on both sides; AID 1840; hit rate 4% among 1,700; binding response (% of control), % at 10 µM; shares compounds with RGS16-Gao; in the data active = binding response below about 74% or above about 130%; inactive = in between
RGS19-Gao conf = RGS19-Galphao interaction regulation, single point confirmation. shares compounds with RGS16-Gao. bead-based flow cytometry RGS19-Galphao binding; actives lie on both sides. response (percent of control binding), % at 10 µM. hit rate 5% among 1,700; in the data active = response below about 50% or above about 160%; inactive = in between;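 note: 100% = no compound control and 0% = blank background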
The depositor's hits bear a star; i = inactive; u = inconclusive; x = no result given; [ ] = dose if it differs, or a comment. Rows were chosen to be rich in hits. Some 1.2% of all compounds tested hit in one or more screens of this group. Unless noted, the rule behind the calls is not given here.

SMILES	RGS16-Gao	GSH fluor	RGS7-Gao reg	RGS8-Gao	RGS4-Gao reg	Avidin fluor	RGS4-Gao HTS	Avidin counter	RGS8-Gao confirm	RGS7-Gao single	RGS16-Gao single	RGS4-Gao confirm	RGS19-Gao conf
Cc1ccc(C(=O)c2sc3nc4c(cc3c2N)CCC4)cc1	107.7	14	107.2	110.6	106.0	3	x	x	x	x	x	x	x
CC(CNCC1CCCO1)COc1cccc2ccccc12 (stereo not given)	i	30	126.9	175.5*[activator]	116.6	3	116.6*	2.6	103.2	98.7	106.6	100.7	112.3
Cn1c(=O)n(C)c2cc(/C=C3/SC(=O)N(CC(=O)N4CCOCC4)C3=O)ccc21	82.8	15	95.5	93.2	95.2	3	x	x	x	x	x	x	x
CCCCN(C)C(=O)CCCCn1c(=O)[nH]c2cc(OCC)c(OCC)cc2c1=O	99.2	14	102.8	97.6	106.7	5	x	x	x	x	x	x	x
Cc1ccccc1Oc1nc2c(C)cccn2c(=O)c1/C=C(\C#N)C(=O)Nc1c(C)n(C)n(-c2ccccc2)c1=O	98.3	17	98.7	99.4	98.7	18	x	x	x	x	x	x	x
COc1ccc(/C=N/Nc2nc(N)cc(Cl)n2)cc1OC	100	11	100	100	100	12	x	x	x	x	x	x	x
COCCCn1c(=N)c(C(=O)NCC2CCCO2)cc2c(=O)n3ccccc3nc21 (stereo not given)	99.0	15	98.2	98.9	97.2	18	x	x	x	x	x	x	x
CN(C)C(=O)NC(Nc1ccc(Cl)cc1Cl)C(Cl)(Cl)Cl (stereo not given)	17.0*	18	66.8	55.9*	71.0	7	71.0*	2.4	94.7	88.7	89.5	88.9	92.4
O=C(OCC(=O)c1ccccc1Cl)c1cnccn1	65.3	11	97.1	88.3	92.2	7	x	x	x	x	x	x	x
O=C(O[C@@H]1OC2COC(=O)c3cc(O)c(O)c(O)c3-c3c(cc(O)c(O)c3O)C(=O)O[C@@H]([C@H]1O)[C@@H]2O)c1cc(O)c(O)c(O)c1	23.2*	8	22.5*	44.3*	33.8*	1	x	-2.4	34.6*	4.1*	34.6*	19.4*	42.3*
Cc1ccc(N(C(=O)C2COc3ccccc3O2)C(C(=O)NC2CCCCC2)c2cn(C)nc2C)cc1 (stereo not given)	91.2	10	88.3	94.5	89.6	5	x	x	x	x	x	x	x
CCN1CC=C2C(C#N)=C(N)C(C#N)(C#N)C(CCc3ccccc3)C2C1 (stereo not given)	103.8	5	101.2	101.5	105.6	7	x	x	x	x	x	x	x
O=C(NCCCN1CCN(c2ccc(F)cc2)CC1)c1cccc(N2CCCC2=O)c1	89.0	16	89.1	97.6	91.9	23	x	x	x	x	x	x	x
O=C(Cc1c[nH]c2ccccc12)N/N=C/c1ccc(F)cc1	21.1*	14	87.5	77.9	92.1	7	92.1*	0.6	104.0	99.4	103.0	104.8	101.8
CC(CCOC1=NS(=O)(=O)c2ccccc21)NC(=O)C(=O)Nc1ccccc1 (stereo not given)	42.5	x	u	60.8	22.5*	0	x	1.7	131.2*[activator]	556.0*[activator]	285.7*[activator]	465.6*[activator]	211.4*[activator]
COc1cc2[nH]c(=S)n(C3CC3)c(=O)c2cc1OC	101.8	12	u	100.1	103.0	9	x	x	x	x	x	x	x
C[N+](C)(CC#Cc1ccccc1)CC(=O)c1ccc(Cl)cc1	23.4*	9	114.9	84.1	113.6	2	113.6*	1.0	98.2	98.6	98.5	100.5	97.9
COc1ccc(S(=O)(=O)N2CCN(CCC(=O)Nc3ccccc3F)CC2)cc1	x	34	x	x	x	x	x	2.4	99.4	95.3	97.2	97.6	105.6
COc1ccc(N2CCN(C(=O)CCNS(=O)(=O)c3ccc4c(c3)CCC(=O)N4)CC2)cc1	103.7	21	103.1	103.2	103.2	36	x	x	x	x	x	x	x
Cc1ccc2nc(-c3cccnc3)c(Nc3ccccc3C)n2c1	98.9	70	98.5	99.5	98.1	9	x	x	x	x	x	x	x
COc1ccc(-c2csc(NC(=O)c3ccc(OCC(=O)N4CCOCC4)c(OC)c3)n2)cc1OC	18.4*	6	92.7	80.9	97.0	8	97.0*	1.1	100.1	99.8	101.6	102.0	96.2
Cc1ccc(/C=N/n2c(-c3ccncc3)n[nH]c2=S)cc1	-29.4	11	57.9	50.5*	63.2	3	63.2*	1.5	108.0	122.6	109.4	112.2	98.3
CC1=NN(c2ccc(Cl)cc2)C(=O)C1	95.8	18	97.1	100.4	101.3	9	x	x	x	x	x	x	x
CCOC(=O)C1=C(N)OC2=C(C(=O)CCC2)C1c1ccccc1OCC (stereo not given)	111.2	34	295.8*[activator]	96.8	134.6	172*	134.6*	-0.2	97.4	93.1	97.1	99.4	98.6
COc1ccc(OCCOc2ccccc2[N+](=O)[O-])cc1	179.8*[activator]	10	111.0	125.7	116.7	15	116.7*	-0.5	100.4	102.8	100.6	101.6	93.6
SMILES	RGS16-Gao	GSH fluor	RGS7-Gao reg	RGS8-Gao	RGS4-Gao reg	Avidin fluor	RGS4-Gao HTS	Avidin counter	RGS8-Gao confirm	RGS7-Gao single	RGS16-Gao single	RGS4-Gao confirm	RGS19-Gao conf
CC(=O)NC1C2CN3CCN(C2)CC1(Cc1ccccc1)C3 (stereo not given)	101.4	22	100.0	101.9	98.1	11	x	x	x	x	x	x	x
CCCc1cc(=O)oc2c3c(c4c(c12)OC(C)(C)C=C4)OC(C)C(C)C3O (stereo not given)	-5.8*	x	u	10.2*	-6.7*	0	x	-1.8	107.2	110.7	108.3	110.0	112.4
Nc1nc(N2CCN(C(c3ccccc3)c3ccccc3)CC2)n[nH]1	91.2	11	39.1*	57.0*	82.0	2	82.0*	2.7	100.0	88.3	95.0	94.0	86.2
C/C(CC(=O)Nc1ccc2c(c1)OCO2)=N\NC(=O)C(c1ccccc1)c1ccccc1	15.0*	13	85.6	67.5	87.0	1	87.0*	0.0	106.8	103.5	108.3	102.3	108.2
CCOC(=O)C1CCCN(C(=O)/C=C/c2ccc(Cl)cc2)C1 (stereo not given)	109	21	106	101	104	4	x	x	x	x	x	x	x
CC(C)n1nc(C(=O)OCC(=O)c2c[nH]c3ccccc23)c2ccccc2c1=O	x	41	x	x	x	x	x	0.5	91.2	80.6	84.1	87.1	60.6
COc1cc(CCC(=O)O)on1	-8.1*	x	u	20.3*	-10.4*	-1	x	-1.4	97.9	80.7	94.2	89.8	80.4
